# Test results: PubChem BioAssay (EPA / NIEHS)
# Activity calls are given as the source filed them. How the source made its calls: active means hit-call score of the fitted dose curve at least 0.9, where 1 is the maximum; inactive means score below 0.9.
# How the values were obtained:
# Details in all cases: mRNA level, 48 h; actives raise or lower the signal
# [1] = read-out: Apolipoprotein A-V (APOA5) gene, APOA5 (gene 116519); experiment: LTEA_HepaRG_APOA5: Life Technologies and Expression Analysis (LTEA) Assay for Apolipoprotein A-V (APOA5) gene using HepaRG (AID 2283474)
# Method in brief: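 Readout is APOA5 transcript level by qRT-PCR on Fluidigm dynamic arrays, normalized to three housekeeping genes. HepaRG cultures received chemicals for 48 h at up to 100 uM (half-log steps, 0.5% DMSO), with gain or loss scored relative to DMSO.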
# [2] = read-out: Apoptosis regulator Bcl-2 (Homo sapiens) (UniProt P10415); experiment: LTEA_HepaRG_BCL2: Life Technologies and Expression Analysis (LTEA) Assay for Bcl-2 gene using HepaRG (AID 2283475)
# Method in brief: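 Each chemical was tested in duplicate on HepaRG cultures held in serum-free induction medium for 48 h, highest concentration 100 uM with half-log dilutions. Transcript levels came from multiplexed qRT-PCR, normalised to housekeeping genes; activity was scored in either direction relative to DMSO.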
# [3] = read-out: Bcl-2 (BID) gene, BID (gene 637); experiment: LTEA_HepaRG_BID: Life Technologies and Expression Analysis (LTEA) Assay for Bcl-2 (BID) gene using HepaRG (AID 2283476)
# Method in brief: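 Assay used HepaRG hepatic cells treated 48 h in serum-free medium with half-log dilutions from 100 uM. Endpoint: BID mRNA, qRT-PCR, normalized to ACTB/GAPDH/POLR2A.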
# Caspase-3 (Homo sapiens) = Caspase-3 (Homo sapiens) (UniProt P42574); experiment: LTEA_HepaRG_CASP3: Life Technologies and Expression Analysis (LTEA) Assay for cysteine-aspartic acid protease (CASP3) using HepaRG (AID 2283477)
# Method in brief: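 Read-out is CASP3 mRNA level by TaqMan qRT-PCR in human HepaRG cells after 48 h chemical exposure. Eight half-log concentrations topping at 100 uM were tested in 0.5% DMSO; gain or loss was fitted relative to DMSO.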
# [4] = read-out: Cytochrome P450 (CYP24A1), CYP24A1 (gene 1591); experiment: LTEA_HepaRG_CYP24A1: Life Technologies and Expression Analysis (LTEA) Assay for Cytochrome P450 (CYP24A1) using HepaRG (AID 2283478)
# Method in brief: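 HepaRG, 48 h chemical exposure, 8-pt half-log CRC from 100 uM, 0.5% DMSO vehicle, duplicates. Endpoint: CYP24A1 mRNA by Fluidigm TaqMan qRT-PCR, normalized ACTB/GAPDH/POLR2A; gain/loss fit vs DMSO.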
# [5] = read-out: Cytochrome P450 (CYP1A2), CYP1A2 (gene 1544); experiment: LTEA_HepaRG_CYP1A2: Life Technologies and Expression Analysis (LTEA) Assay for Cytochrome P450 (CYP1A2) using HepaRG (AID 2283479)
# Method in brief: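 CYP1A2 transcript induction or loss, quantified by Fluidigm qRT-PCR against three housekeeping genes, was fitted bidirectionally against 0.5% DMSO controls. Human HepaRG cells received eight half-log concentrations from 100 uM over 48 h.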
# [6] = read-out: cysteine-aspartic acid protease (CASP8), CASP8 (gene 841); experiment: LTEA_HepaRG_CASP8: Life Technologies and Expression Analysis (LTEA) Assay for cysteine-aspartic acid protease (CASP8) using HepaRG (AID 2283480)
# Method in brief: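 CASP8 transcript measured by TaqMan qRT-PCR with ACTB/GAPDH/POLR2A normalization, after 48 h chemical exposure of HepaRG cells in serum-free induction medium. Eight concentrations, top 100 uM, half-log steps, 0.5% DMSO vehicle; fits in both directions versus DMSO.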
# [7] = read-out: Cytochrome P450 (CYP2B6), CYP2B6 (gene 1555); experiment: LTEA_HepaRG_CYP2B6: Life Technologies and Expression Analysis (LTEA) Assay for Cytochrome P450 (CYP2B6) using HepaRG (AID 2283481)
# Method in brief: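 HepaRG cells plated 48 h, switched to serum-free induction medium, then dosed 48 h (8 points, half-log from 100 uM, 0.5% DMSO). RNA isolated; CYP2B6 expression measured by qRT-PCR; gain or loss fitted relative to DMSO.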
# [8] = read-out: Cytochrome P450 2C19 (Homo sapiens) (UniProt P33261); experiment: LTEA_HepaRG_CYP2C19: Life Technologies and Expression Analysis (LTEA) Assay for CYP2C19 using HepaRG (AID 2283482)
# Method in brief: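 Transcript levels of CYP2C19 were quantified by qRT-PCR after HepaRG cells were treated for 48 hours with test chemicals up to 100 uM (eight half-log concentrations, 0.5% DMSO vehicle). Gain or loss of signal was fitted relative to DMSO.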
# CYP2C8 (gene 1558) = experiment: LTEA_HepaRG_CYP2C8: Life Technologies and Expression Analysis (LTEA) Assay for CYP2C8 using HepaRG (AID 2283483)
# Method in brief: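 CYP2C8 expression measured by TaqMan qRT-PCR and normalized to three housekeeping genes. HepaRG cultures were treated for 48 h with an eight-point half-log series topping at 100 uM, vehicle 0.5% DMSO, duplicates; fitted both directions against DMSO.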
# CYP2C9 (gene 1559) = experiment: LTEA_HepaRG_CYP2C9: Life Technologies and Expression Analysis (LTEA) Assay for CYP2C9 using HepaRG (AID 2283484)
# Method in brief: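 CYP2C9 transcript level, quantified by TaqMan qRT-PCR against three housekeeping genes, was fitted bidirectionally relative to 0.5% DMSO. HepaRG cultures were treated 48 h, in duplicate, at eight half-log concentrations topping at 100 uM.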
# CYP2E1 (gene 1571) = experiment: LTEA_HepaRG_CYP2E1: Life Technologies and Expression Analysis (LTEA) Assay for CYP2E1 using HepaRG (AID 2283485)
# Method in brief: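 Assay uses 48 h exposure of HepaRG hepatic cells, eight concentrations to 100 uM. Expression of CYP2E1 is quantified by TaqMan qRT-PCR with ACTB, GAPDH and POLR2A normalization; curves fitted in both directions relative to vehicle.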
# CYP4A11 (gene 1579) = experiment: LTEA_HepaRG_CYP4A11: Life Technologies and Expression Analysis (LTEA) Assay for CYP4A11 using HepaRG (AID 2283486)
# Method in brief: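 HepaRG, 48 h chem exposure, 8 conc (100 uM top, half-log), 0.5% DMSO vehicle; qRT-PCR readout, housekeeping-gene normalized; bidirectional curve fit vs DMSO baseline.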
# [9] = read-out: Cytochrome P450 3A4 (Homo sapiens) (UniProt P08684); experiment: LTEA_HepaRG_CYP3A4: Life Technologies and Expression Analysis (LTEA) Assay for CYP3A4 using HepaRG (AID 2283487)
# Method in brief: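 CYP3A4 transcript measured by TaqMan qRT-PCR and normalized to three housekeeping genes after 48 h chemical exposure of human HepaRG cells. Top concentration 100 uM, half-log steps, 0.5% DMSO vehicle; gain or loss fitted against DMSO baseline.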
# [10] = read-out: DNA damage-inducible transcript 3 (DDIT3), DDIT3 (gene 1649); experiment: LTEA_HepaRG_DDIT3: Life Technologies and Expression Analysis (LTEA) Assay for DNA damage-inducible transcript 3 (DDIT3) using HepaRG (AID 2283488)
# Method in brief: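 Eight-point concentration-response (100 uM highest, half-log dilutions) in HepaRG, 48 h, duplicate wells. Endpoint: qRT-PCR mRNA, normalized (ACTB, GAPDH, POLR2A), bidirectional fitting with DMSO as baseline.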
# [11] = read-out: Early growth response protein 1 (EGR1) transcription factor, EGR1 (gene 1958); experiment: LTEA_HepaRG_EGR1: Life Technologies and Expression Analysis (LTEA) Assay for Early growth response protein 1 (EGR1) transcription factor using HepaRG (AID 2283490)
# Method in brief: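 EGR1 transcript levels quantified by qRT-PCR (Fluidigm arrays) against three housekeeping genes after 48 h chemical exposure of HepaRG cells. Eight-point half-log series topping at 100 uM, 0.5% DMSO vehicle, analyzed for gain or loss.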
# [12] = read-out: Ezrin (EZR), EZR (gene 7430); experiment: LTEA_HepaRG_EZR: Life Technologies and Expression Analysis (LTEA) Assay for Ezrin (EZR) using HepaRG (AID 2283491)
# Method in brief: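 HepaRG, 48 h chemical exposure, 8-pt half-log series from 100 uM, 0.5% DMSO vehicle, duplicates. Read-out: EZR mRNA by TaqMan qRT-PCR (Fluidigm array), housekeeping-normalized; bidirectional curve fit vs DMSO baseline.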
# [13] = read-out: Cytochrome P450 3A7 (Homo sapiens) (UniProt P24462); experiment: LTEA_HepaRG_CYP3A7: Life Technologies and Expression Analysis (LTEA) Assay for CYP3A7 using HepaRG (AID 2283492)
# Method in brief: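 Human HepaRG liver cells, 48 h post-plating, switched to serum-free induction medium and exposed in duplicate for 48 h. Dosing: 100 uM top, half-log dilutions, 8 points, 0.5% DMSO vehicle. Read-out: CYP3A7 mRNA, gain or loss fitted against DMSO baseline.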
# Cytochrome P450 3A4 (Homo sapiens), sequence (P08684 whole entry, looked up): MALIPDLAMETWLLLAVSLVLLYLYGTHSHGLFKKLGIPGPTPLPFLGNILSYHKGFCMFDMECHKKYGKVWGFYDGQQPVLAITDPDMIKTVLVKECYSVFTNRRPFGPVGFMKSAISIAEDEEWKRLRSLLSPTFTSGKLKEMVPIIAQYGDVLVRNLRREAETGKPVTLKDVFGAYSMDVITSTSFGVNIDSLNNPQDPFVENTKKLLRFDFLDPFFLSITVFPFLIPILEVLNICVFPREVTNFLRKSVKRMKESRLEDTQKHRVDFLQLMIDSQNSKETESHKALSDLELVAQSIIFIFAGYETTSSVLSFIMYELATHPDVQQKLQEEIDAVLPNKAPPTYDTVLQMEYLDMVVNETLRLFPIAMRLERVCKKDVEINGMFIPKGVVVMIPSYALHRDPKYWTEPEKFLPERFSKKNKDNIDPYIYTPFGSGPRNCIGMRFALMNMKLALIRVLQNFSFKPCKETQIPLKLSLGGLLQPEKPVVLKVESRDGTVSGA
# Cytochrome P450 2C19 (Homo sapiens), sequence (P33261 whole entry, looked up): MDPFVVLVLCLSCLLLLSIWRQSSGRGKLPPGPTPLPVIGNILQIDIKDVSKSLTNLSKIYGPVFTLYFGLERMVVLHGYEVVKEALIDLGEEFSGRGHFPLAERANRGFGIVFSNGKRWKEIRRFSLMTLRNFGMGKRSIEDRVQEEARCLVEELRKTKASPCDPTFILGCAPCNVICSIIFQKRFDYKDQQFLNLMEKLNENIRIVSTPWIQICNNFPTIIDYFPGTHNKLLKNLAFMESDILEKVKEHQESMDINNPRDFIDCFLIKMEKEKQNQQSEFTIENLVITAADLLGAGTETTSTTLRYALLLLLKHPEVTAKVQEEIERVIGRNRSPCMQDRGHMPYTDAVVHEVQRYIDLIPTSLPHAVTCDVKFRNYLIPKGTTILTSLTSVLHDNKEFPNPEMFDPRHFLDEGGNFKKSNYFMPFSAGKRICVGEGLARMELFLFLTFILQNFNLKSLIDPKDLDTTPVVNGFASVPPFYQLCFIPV
# Cytochrome P450 3A7 (Homo sapiens), sequence (P24462 whole entry, looked up): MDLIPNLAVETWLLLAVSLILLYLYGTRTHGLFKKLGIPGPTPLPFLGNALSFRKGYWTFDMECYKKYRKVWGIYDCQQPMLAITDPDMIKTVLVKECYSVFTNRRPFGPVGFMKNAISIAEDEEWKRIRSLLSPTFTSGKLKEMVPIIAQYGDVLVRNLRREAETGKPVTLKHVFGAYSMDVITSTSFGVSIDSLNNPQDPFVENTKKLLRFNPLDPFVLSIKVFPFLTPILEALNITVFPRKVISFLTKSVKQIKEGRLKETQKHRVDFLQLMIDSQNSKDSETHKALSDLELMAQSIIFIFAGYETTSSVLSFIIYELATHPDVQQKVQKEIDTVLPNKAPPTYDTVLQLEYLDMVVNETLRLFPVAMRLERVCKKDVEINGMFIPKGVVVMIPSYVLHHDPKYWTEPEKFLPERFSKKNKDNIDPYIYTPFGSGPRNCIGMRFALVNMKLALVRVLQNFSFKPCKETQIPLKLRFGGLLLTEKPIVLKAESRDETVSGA
# Apoptosis regulator Bcl-2 (Homo sapiens), sequence (P10415 whole entry, looked up): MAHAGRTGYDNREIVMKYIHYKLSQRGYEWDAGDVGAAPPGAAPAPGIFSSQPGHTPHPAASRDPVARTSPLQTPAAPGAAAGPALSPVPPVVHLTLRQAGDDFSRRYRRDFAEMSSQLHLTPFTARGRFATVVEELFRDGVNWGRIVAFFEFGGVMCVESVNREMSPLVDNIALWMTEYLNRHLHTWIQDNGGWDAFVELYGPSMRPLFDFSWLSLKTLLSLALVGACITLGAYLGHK
# Caspase-3 (Homo sapiens), sequence (P42574 whole entry, looked up): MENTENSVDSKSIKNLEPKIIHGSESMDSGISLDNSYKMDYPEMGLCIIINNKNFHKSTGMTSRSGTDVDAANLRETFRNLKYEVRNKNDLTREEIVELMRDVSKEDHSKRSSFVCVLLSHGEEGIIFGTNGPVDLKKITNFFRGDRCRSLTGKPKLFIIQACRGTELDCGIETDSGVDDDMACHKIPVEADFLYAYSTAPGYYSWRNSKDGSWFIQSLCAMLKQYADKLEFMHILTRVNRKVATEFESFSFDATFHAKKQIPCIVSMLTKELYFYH
smiles,measurement,setting,value
c1cc[n+]2c(c1)-c1cccc[n+]1CC2,outcome,[1],inactive
same,outcome,[2],inactive
same,outcome,[3],inactive
same,outcome,Caspase-3 (Homo sapiens),inactive
same,outcome,[4],inactive
same,AC50,[5],12.4 µM (active)
same,outcome,[6],inactive
same,outcome,[7],inactive
same,outcome,[8],inactive
same,outcome,CYP2C8 (gene 1558),inactive
same,outcome,CYP2C9 (gene 1559),inactive
same,outcome,CYP2E1 (gene 1571),inactive
same,outcome,CYP4A11 (gene 1579),inactive
same,outcome,[9],inactive
same,outcome,[10],inactive
same,outcome,[11],inactive
same,outcome,[12],inactive
same,outcome,[13],inactive
